Assay [1] can be described thus: binders of probe aFSTL3 on microarray, primary screen, stem cell growth factor project, biochemical, small-molecule microarray, fluorescence 635/667 (AID 1064).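 Also: measures binding of the biotinylated anti-FSTL3 antibody to printed compounds.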 The note with it: higher = more signal.
Assay [2] can be described thus: binders from COS7 lysate, DM2A8 probe, primary screen, torsin A project, cell lysate, small-molecule microarray, fluorescence 635/667 (AID 1065). To be noted: higher = more signal, COS7 lysate expressing mutant human TOR1A.
Assay [3] can be described thus: binders of probe aFGF2 on microarray, primary screen, stem cell growth factor project, biochemical, small-molecule microarray, fluorescence 635/667 (AID 1067).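 Also: measures binding of biotinylated aFGF2 protein to printed compounds on slides; z-score merges feature fluorescence and signal-to-noise across triplicate slides.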 The note with it: higher = more signal.
Assay [4] in a line: binders of probe aFGF10 on microarray, primary screen, stem cell growth factor project, biochemical, small-molecule microarray, fluorescence 635/667 (AID 1071).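 Also: score merges 667 nm spot intensity and signal to noise from triplicate slides.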 The note with it: higher = more signal.
For assay [5], the target named is Neurogenic locus notch homolog protein 2 (Homo sapiens) (UniProt Q04721). The assay can be described thus: Notch2 binders on small-molecule microarrays, primary screen, biochemical, small-molecule microarray, 635 nm fluorescence, stem cell growth factors (AID 1073). The note with it: Notch2 binding, higher = more signal.
Neurogenic locus notch homolog protein 2 (Homo sapiens), sequence (Q04721 whole entry, looked up, canonical isoform): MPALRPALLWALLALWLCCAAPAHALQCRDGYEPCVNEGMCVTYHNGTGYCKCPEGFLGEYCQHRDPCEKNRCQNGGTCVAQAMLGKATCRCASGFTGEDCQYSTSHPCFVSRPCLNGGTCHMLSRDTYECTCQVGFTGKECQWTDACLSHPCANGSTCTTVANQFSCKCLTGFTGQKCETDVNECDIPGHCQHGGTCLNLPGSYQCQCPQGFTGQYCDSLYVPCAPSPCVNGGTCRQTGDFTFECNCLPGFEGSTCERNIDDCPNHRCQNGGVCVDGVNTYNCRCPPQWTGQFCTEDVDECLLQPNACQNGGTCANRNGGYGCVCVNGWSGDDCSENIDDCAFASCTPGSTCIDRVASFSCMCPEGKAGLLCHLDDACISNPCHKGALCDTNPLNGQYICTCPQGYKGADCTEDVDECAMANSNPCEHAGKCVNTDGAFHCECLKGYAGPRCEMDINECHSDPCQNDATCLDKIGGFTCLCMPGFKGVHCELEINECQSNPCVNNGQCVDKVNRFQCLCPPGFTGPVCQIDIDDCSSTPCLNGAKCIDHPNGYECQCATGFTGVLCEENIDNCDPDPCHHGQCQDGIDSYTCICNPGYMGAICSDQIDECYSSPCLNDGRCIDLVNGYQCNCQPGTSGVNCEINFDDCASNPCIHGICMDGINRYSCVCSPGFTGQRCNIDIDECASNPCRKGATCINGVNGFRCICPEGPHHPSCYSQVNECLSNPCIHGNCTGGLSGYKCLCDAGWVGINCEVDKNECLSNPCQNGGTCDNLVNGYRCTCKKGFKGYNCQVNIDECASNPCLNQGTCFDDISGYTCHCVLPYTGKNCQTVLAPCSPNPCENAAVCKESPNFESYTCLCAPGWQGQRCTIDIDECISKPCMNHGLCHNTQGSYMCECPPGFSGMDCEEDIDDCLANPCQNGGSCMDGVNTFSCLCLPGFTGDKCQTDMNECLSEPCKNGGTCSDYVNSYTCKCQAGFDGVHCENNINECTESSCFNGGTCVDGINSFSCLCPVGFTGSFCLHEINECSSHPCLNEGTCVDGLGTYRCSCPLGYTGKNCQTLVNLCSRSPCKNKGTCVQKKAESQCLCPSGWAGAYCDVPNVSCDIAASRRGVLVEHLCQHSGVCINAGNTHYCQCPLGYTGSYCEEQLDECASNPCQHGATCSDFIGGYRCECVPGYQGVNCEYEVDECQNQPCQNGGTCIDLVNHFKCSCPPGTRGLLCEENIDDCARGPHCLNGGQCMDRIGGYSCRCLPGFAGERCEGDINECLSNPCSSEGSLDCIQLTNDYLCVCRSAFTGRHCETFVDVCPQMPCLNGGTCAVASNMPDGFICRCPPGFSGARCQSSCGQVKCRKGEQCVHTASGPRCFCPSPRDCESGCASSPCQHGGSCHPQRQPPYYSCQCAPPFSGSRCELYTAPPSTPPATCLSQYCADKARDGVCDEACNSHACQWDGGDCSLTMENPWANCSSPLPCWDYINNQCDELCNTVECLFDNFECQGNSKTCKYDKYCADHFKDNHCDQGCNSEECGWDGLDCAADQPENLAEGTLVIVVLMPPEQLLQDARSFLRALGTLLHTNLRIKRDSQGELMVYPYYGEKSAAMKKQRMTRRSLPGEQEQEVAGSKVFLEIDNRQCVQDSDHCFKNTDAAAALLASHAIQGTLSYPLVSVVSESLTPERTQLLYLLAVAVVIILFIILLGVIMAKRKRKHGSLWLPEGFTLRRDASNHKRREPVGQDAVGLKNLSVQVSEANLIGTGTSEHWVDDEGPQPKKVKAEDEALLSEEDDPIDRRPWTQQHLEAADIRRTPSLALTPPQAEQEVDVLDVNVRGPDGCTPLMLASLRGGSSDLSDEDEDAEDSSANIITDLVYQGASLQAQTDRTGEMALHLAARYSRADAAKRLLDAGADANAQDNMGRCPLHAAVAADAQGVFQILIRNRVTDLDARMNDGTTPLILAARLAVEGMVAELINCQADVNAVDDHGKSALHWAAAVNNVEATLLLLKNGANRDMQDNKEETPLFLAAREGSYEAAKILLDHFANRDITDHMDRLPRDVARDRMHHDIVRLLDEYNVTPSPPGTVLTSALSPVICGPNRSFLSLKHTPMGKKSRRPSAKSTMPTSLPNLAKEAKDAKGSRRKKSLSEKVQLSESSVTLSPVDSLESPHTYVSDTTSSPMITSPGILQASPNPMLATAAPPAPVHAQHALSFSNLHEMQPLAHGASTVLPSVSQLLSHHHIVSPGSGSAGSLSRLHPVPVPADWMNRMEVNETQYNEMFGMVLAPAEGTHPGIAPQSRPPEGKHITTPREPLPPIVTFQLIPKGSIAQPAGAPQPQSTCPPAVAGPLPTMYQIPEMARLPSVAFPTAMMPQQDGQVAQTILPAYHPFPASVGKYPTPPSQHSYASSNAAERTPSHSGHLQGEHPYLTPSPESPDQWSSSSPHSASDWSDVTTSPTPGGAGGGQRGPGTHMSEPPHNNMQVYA
Assay [6] has as its target Pro-neuregulin-1, membrane-bound isoform (Homo sapiens) (UniProt Q02297). The assay can be described thus: NRG1 binders on small-molecule microarrays, primary screen, psychiatric disease protein project, biochemical, small-molecule microarray, fluorescence 635/667 (AID 1075).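 Also: score combines 667 nm spot fluorescence with signal to noise.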 The note with it: NRG1 binding, 635 nm fluorescence, higher = more signal.
The subject of assay [7] is Neuregulin-1 EGF-like domain. The assay can be described thus: binders of neuregulin-1 EGF-like domain, primary screen, biochemical, small-molecule microarray, 635 nm fluorescence (AID 1081).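 Also: binding of the protein to compounds printed on small-molecule microarray slides.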 The note with it: small-molecule microarray binding, higher = more signal.
A short description of assay [8]: FRG1 promoter luciferase signal modulators, primary screen, FRG1 inhibition for FSHD, cell-based, C2C12 myotubes, firefly/Renilla luciferase, luminescence (AID 1084). The note with it: higher = more signal, called active from +8 up or from −8 down.
The nature of assay [9]: binders of probe aFST on microarray, primary screen, stem cell growth factor project, biochemical, small-molecule microarray, fluorescence 635/667 (AID 1086).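 Also: score merges 667 nm fluorescence with signal-to-noise of each printed compound spot.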 To be noted: higher = more signal.
Assay [10] is described as follows: binders of probe aHhip on microarray, primary screen, stem cell growth factor project, biochemical, small-molecule microarray, fluorescence 635/667 (AID 1087).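 Also: score merges spot fluorescence at 667nm with spot signal to noise ratio.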 The note with it: higher = more signal.
Assay [11] relates to PRMT1 (protein arginine N-methyltransferase 1). The experiment in a line: PRMT1 binders on small-molecule microarrays, primary screen, biochemical, small-molecule microarray, 635 nm fluorescence (AID 1088).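 Also: binding of Prmt1 protein to compounds spotted on small-molecule microarray slides.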 To be noted: small-molecule microarray binding, higher = more signal.
The nature of assay [12]: yeast growth modulation, basal conditions, primary screen, YJM789 clinical isolate, OD600, 24 h (AID 1089).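 Also: growth of clinical yeast isolate S. cerevisiae YJM 789 seeded 1000 cells per well; test concentration not given here.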 The note with it: S. cerevisiae YJM789 growth, higher = more signal, called active from +8 up or from −8 down.
The nature of assay [13]: fission yeast growth modulation, primary screen, strain 972, OD600, 24 h, no modulator (AID 1090).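 Also: basal condition with compound alone and no growth modifier present; test concentration not given here.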 The note with it: S. pombe 972 growth, higher = more signal, called active from +8 up or from −8 down.
Assay [14] in a line: S. cerevisiae growth modulation with rapamycin, primary screen, strain BY4716, OD600, 96 h (AID 1091). Also: test concentration not given here. The note with it: higher = more signal, called active from +8 up or from −8 down.
Assay [15] has as its target Torsin-1A-interacting protein 2 (Homo sapiens) (UniProt Q8NFQ8). The assay can be described thus: LULL1 binders on small-molecule microarray, primary screen, cell lysate, human LULL1 lysate, 635/667 nm fluorescence (AID 1092).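 Also: probe is lysate of COS7 cells overexpressing human LULL1; score merges per-feature 667 nm fluorescence with signal-to-noise.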 The note with it: hLULL1 lysate binding, 635 nm fluorescence, higher = more signal.
A short description of assay [16]: E. coli growth modulation, two-sided OD650, primary screen, E. coli filamentation project, strain DRC41, 24 h (AID 1093).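 Also: MC1000 strain lacking acrAB efflux and sulA so SOS filamentation is blocked; test concentration not given here.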 The note with it: OD650, 24 h, higher = more signal, called active from +8 up or from −8 down.
Assay [17] can be described thus: small-molecule microarray binders of probe aLefty2, primary screen, biochemical, biotinylated probe, 635/667 nm fluorescence (AID 1094).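 Also: score merges spot fluorescence near 667 nm with spot signal-to-noise ratio.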 The note with it: higher = more signal.
Assay [18] concerns Noggin (protein binding on small-molecule microarray). The assay can be described thus: Noggin binders on small-molecule microarray, primary screen, biochemical, 635/667 nm fluorescence (AID 1095).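 Also: score merges 667 nm feature fluorescence with signal to noise over triplicate slides.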 To be noted: 635 nm fluorescence, higher = more signal.
Assay [19] addresses Neurogenic locus notch homolog protein 3 (Homo sapiens) (UniProt Q9UM47). The experiment in a line: NOTCH3 binders on small-molecule microarray, primary screen, biochemical, 635/667 nm fluorescence (AID 1096). The note with it: NOTCH3 binding, 635 nm fluorescence, higher = more signal.
Assay [20] in a line: small-molecule microarray binders of probe aEGFR, primary screen, biochemical, biotinylated probe, 635/667 nm fluorescence (AID 1097).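 Also: probe is a biotinylated anti-EGFR antibody binding compounds printed on slides; score combines fluorescence near 667 nm and signal to noise of each spot.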 To be noted: higher = more signal.

Our source for the composite z-score and z-score values is PubChem BioAssay.

Each structure is given as a SMILES string. Activity calls are given as the source filed them.

Pro-neuregulin-1, membrane-bound isoform (Homo sapiens), sequence (Q02297 whole entry, looked up, the tested form may be a part, canonical isoform): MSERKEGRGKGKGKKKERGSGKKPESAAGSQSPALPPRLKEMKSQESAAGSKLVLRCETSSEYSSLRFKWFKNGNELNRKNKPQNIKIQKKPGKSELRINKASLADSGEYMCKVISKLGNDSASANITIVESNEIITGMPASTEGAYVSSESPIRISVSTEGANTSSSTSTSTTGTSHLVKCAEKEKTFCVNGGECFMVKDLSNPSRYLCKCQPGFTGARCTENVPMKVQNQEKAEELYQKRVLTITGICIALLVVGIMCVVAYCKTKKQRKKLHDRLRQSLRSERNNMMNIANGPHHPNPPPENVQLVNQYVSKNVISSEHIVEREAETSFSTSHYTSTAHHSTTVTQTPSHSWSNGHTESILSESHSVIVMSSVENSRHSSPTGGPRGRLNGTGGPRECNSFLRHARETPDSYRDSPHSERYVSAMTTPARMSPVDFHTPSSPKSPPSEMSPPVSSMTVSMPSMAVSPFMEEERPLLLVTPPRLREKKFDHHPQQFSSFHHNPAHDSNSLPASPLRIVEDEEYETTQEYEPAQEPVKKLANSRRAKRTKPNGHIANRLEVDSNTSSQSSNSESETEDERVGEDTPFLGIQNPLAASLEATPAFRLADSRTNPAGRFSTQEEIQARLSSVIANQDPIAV
Torsin-1A-interacting protein 2 (Homo sapiens), sequence (Q8NFQ8 whole entry, looked up): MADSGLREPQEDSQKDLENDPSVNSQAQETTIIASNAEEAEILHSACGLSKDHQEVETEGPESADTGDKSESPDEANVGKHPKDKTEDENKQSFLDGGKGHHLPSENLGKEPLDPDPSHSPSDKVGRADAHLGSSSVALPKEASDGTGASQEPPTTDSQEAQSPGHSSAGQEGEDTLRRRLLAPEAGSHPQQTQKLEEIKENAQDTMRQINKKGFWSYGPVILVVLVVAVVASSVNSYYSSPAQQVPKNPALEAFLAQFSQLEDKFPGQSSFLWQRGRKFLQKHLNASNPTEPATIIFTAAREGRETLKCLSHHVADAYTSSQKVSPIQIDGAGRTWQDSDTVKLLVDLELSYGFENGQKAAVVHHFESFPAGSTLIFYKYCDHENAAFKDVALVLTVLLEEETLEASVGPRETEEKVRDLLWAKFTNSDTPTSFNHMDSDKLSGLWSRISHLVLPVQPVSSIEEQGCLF

`C=CCOC(=O)[C@H]1[C@@H]2C(=O)O[C@@H](c3ccccc3)[C@@H](c3ccccc3)N2[C@@H](c2ccc(OCCOC(=O)[C@@H]3C[C@@H]4C(=O)N[C@@H](CC(C)C)C(=O)N4[C@@H]3c3ccc(O)cc3)cc2)[C@]12C(=O)Nc1ccccc12`: the composite z-score was -0.254 in [1]; 0.479 in [2]; 0.0056 in assay [3]; 0.649 in assay [4]; 0.85 in [5]; 1.02 in assay [6]. The composite z-score in assay [7] was determined as 1.2; in assay [9] it was 0.0922; in assay [10], 0.0201; in assay [11], 1.53; in assay [15] it was 3.2; in assay [17] it was 0.115. Moreover, the composite z-score in assay [18] is 1.49; in assay [19], 1.1; in assay [20] it was 0.0195. The z-score in [8] was 0.631 (inactive); in assay [12] it was 0.963 (inactive); in assay [13], 1.32 (inactive); in assay [14], 4.11 (inactive); in [16] it was 0.703 (inactive).

On to `O=C1c2ccccc2[C@](Cc2ccccc2I)(C(=O)NCC(F)(F)F)[C@H](c2ccc(CO)cc2)N1Cc1ccccc1Cl`, for which the composite z-score in [1] is -0.266; in assay [2], 0.0347; in [3], 0.0069; in assay [4] it was 0.106; in assay [5], 0.95; in assay [6], 1.74. The composite z-score in assay [7] was 1.28; in [9], 0.748; in [10] it was 0.0373; in assay [11] it was 1.53; in [15], 3; in assay [17], -0.0283. Also, the composite z-score in assay [18] was 0.496; in assay [19], 0.958; in assay [20] it was -0.0409. Also, the z-score is -1.05 (inactive) in assay [8]; -0.893 (inactive) in [12]; -1.09 (inactive) in assay [13]; -1.29 (inactive) in assay [14]; -0.267 (inactive) in assay [16].

On to `COc1cc2c(cc1OC)CN(C(=O)[C@H]1[C@@H]3C(=O)O[C@@H](c4ccccc4)[C@@H](c4ccccc4)N3[C@@H](c3ccc(O)cc3)[C@]13C(=O)Nc1ccc(C#CCCO)cc13)CC2`, for which the composite z-score in assay [1] was 0.0257; in assay [2] it was 0.322; in assay [3], -0.0659; in [4], 0.519; in assay [5], 0.0774; in [6], 1.63. Moreover, the composite z-score is 1.28 in assay [7]; -0.0227 in assay [9]; -0.125 in assay [10]; 1.56 in assay [11]; 2.44 in assay [15]; -0.145 in [17]. In addition, the composite z-score in assay [18] was 0.837; in assay [19] it was 0.434; in [20] it was -0.152. For the same compound, the z-score was -0.845 (inactive) in assay [8]; 1 (inactive) in [12]; -0.0822 (inactive) in assay [13]; 1.91 (inactive) in assay [14]; 1.32 (inactive) in assay [16].

Consider `COC(=O)C[C@H]1O[C@]2(C(=O)N(C)c3ccccc32)[C@@H](C)[C@@H]1[Si](C)(C)F`, for which the composite z-score in assay [1] was -0.54; in assay [2], 0.109; in [3], -0.131; in assay [4] it was 0.626; in assay [5], 0.423; in [6] it was -0.133. For the same compound, the composite z-score was 0.346 in [7]; -0.0253 in [9]; 0.141 in [10]; 1.54 in assay [11]; 2.24 in assay [15]; -0.168 in assay [17]. Besides, the composite z-score in [18] is 1.86; in assay [19] it was 0.59; in assay [20], -0.132. Also, the z-score in [8] was -1.35 (inactive); in [12] it was -2.06 (inactive); in assay [13], -1.29 (inactive); in assay [14], -0.922 (inactive); in assay [16], 1.64 (inactive).

Consider `C=CCOC(=O)[C@H]1[C@@H]2C(=O)O[C@@H](c3ccccc3)[C@@H](c3ccccc3)N2[C@@H](c2ccc(OCCOC(=O)[C@H]3C[C@H]4C(=O)N[C@@H](CCCC[N+](C)(C)C)C(=O)N4[C@H]3c3ccc(O)cc3)cc2)[C@]12C(=O)Nc1ccc(I)cc12`, for which the composite z-score in assay [1] was -0.301; in assay [2], 1.33; in [3] it was -0.0904; in [4], -0.333; in assay [5], -0.295; in assay [6], 2.05. The composite z-score in assay [7] was 0.595; in assay [9], -0.333; in assay [10], 0.6; in [11], 1.36; in assay [15], 1.14; in assay [17] it was 0.331. Further, the figures for the composite z-score in assay [18], in assay [19] and in assay [20] were 0.733, 0.209 and 0.0304, respectively. In addition, the z-score is 2.93 (inactive) in [8]; 0.318 (inactive) in [12]; -0.503 (inactive) in assay [13]; 0.467 (inactive) in [14]; -0.173 (inactive) in assay [16].

For the compound `NC(=O)NCC#Cc1ccc2c(c1)[C@]1(C(=O)N2)[C@H](C(=O)Nc2nc3ccccc3s2)[C@H]2C(=O)O[C@H](c3ccccc3)[C@H](c3ccccc3)N2[C@@H]1c1ccccc1OCCO`, the composite z-score in assay [1] was found to be 1.85; in assay [2], 0.407; in assay [3] it was 0.0863; in assay [4], 1.01; in assay [5], 1.03; in assay [6], 1.57. Also, the composite z-score was 0.406 in assay [7]; 1.39 in assay [9]; -0.0478 in [10]; 1.54 in assay [11]; 3.85 in assay [15]; -0.351 in assay [17]. Also, the composite z-score in [18] is 1.61; in assay [19], 1.06; in assay [20], 0.506. Further, the z-score in assay [8] was 1.62 (inactive); in assay [12], 1.17 (inactive); in [13], 1.33 (inactive); in assay [14], 3.48 (inactive); in assay [16] it was 1.5 (inactive).
